Experimental findings from PubChem BioAssay (NCI) are described below.

Molecules are shown by their SMILES. About 79,000 compounds went through this panel and 15% of them were active in at least one assay; those are over-represented in the sample as a whole. Unmarked numbers belong to inactive results. Activity calls are given as the source filed them. No stated cut-off is given here; in the data, active means growth inhibition above about 70%; inactive means the rest.

The nature of assay [1]: NCI Yeast Anticancer Drug Screen. Data for the rad50 strain (AID 155).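 Further: 0% = growth of vehicle-only cultures of the same strain.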 To be noted: S. cerevisiae rad50 strain growth inhibition; at 50.0 µM; hits give high values. In a few lines:
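Readout: growth inhibition relative to vehicle-treated cultures. Compound exposure was carried out in a genetically defined yeast strain deficient in DNA damage repair.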

A short description of assay [2]: NCI Yeast Anticancer Drug Screen. Data for the mec2-1 strain (AID 157). To be noted: S. cerevisiae mec2-1 strain, at 50.0 µM, hits give high values. In a few lines:
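Growth inhibition is read against vehicle-treated controls after compound exposure of the mec2-1 yeast strain, which is defective in DNA damage repair or cell cycle control.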

The nature of assay [3]: NCI Yeast Anticancer Drug Screen. Data for the sgs1 mgt1 strain (AID 161).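 Further: 0% = growth of cultures given vehicle only.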 The following applies: S. cerevisiae sgs1 mgt1 strain, at 50.0 µM, hits give high values. The procedure, abridged: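 This yeast growth screen uses a strain with defined DNA-repair lesions; compound-treated growth is compared with vehicle-treated growth.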
Assay [4] is described as follows: NCI Yeast Anticancer Drug Screen. Data for the cln2 rad14 strain (AID 165).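 Further: 0% = growth equal to vehicle treated cultures.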 To be noted: S. cerevisiae cln2 rad14 strain, at 50.0 µM, hits give high values. In a few lines:
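Growth inhibition, relative to vehicle-treated controls, is the read-out. The test organism is a yeast strain with defined genetic alterations, cln2 rad14.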

Assay [5] can be described thus: NCI Yeast Anticancer Drug Screen. Data for the bub3 strain (AID 167). To be noted: S. cerevisiae bub3 mutant strain, at 50.0 µM, hits give high values. The procedure, abridged: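 Readout: yeast growth inhibition, expressed relative to vehicle-only wells. The test organism is a mutant strain from a panel with lesions in DNA repair or checkpoint genes.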
A short description of assay [6]: NCI Yeast Anticancer Drug Screen. Data for the mlh1 rad18 strain (AID 175). To be noted: S. cerevisiae mlh1 rad18 strain growth inhibition; at 50.0 µM; hits give high values. In a few lines: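 Cells of a genetically altered yeast strain, deficient in DNA damage repair, were treated with compound. Their growth was then compared with that of vehicle-treated cultures to give inhibition.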

As to `Cc1ccc(NC(=O)OCCOc2ccccc2)cc1NC(=O)OCCOc1ccccc1`, the growth inhibition in assay [1] is 10.3%; in assay [2] it was 17.1%; in assay [3], 28%; in assay [4] it was 6.3%; in assay [5], 3.1%; in assay [6], 33.9%.
In the case of `CN1C(=O)c2ccccc2N(C)C(=O)c2ccccc21`, the growth inhibition in assay [1] is 0.9%; in assay [2] it was -15.1%; in assay [3], 11.3%; in assay [4], -2.45%; in assay [5], 4.85%; in assay [6], 12%.
On to `CC(C)(C)CC(C)(C)c1ccc(OCc2ccc(C(F)(F)F)cc2)cc1`, for which the growth inhibition in assay [1] was 14.2%; in assay [2], 10.9%; in assay [3], 5.1%; in assay [4] it was 13.4%; in assay [5], -4.8%; in assay [6], -1.7%.
On to `Cc1cc(COCCN(C)C)on1`, for which the growth inhibition in assay [1] is -3.5%; in assay [2] it was 14.2%; in assay [3], 14.9%; in assay [4] it was -3.95%; in assay [5] it was 11.8%; in assay [6], 4.35%.
For the molecule `NNC(=O)CSCC(=O)NN`, the growth inhibition in assay [1] is -1.9%; in assay [2], -2.05%; in assay [3], -3.25%; in assay [4], -9.75%; in assay [5] it was 1.2%; in assay [6], -5.35%.
On to `SCCCCN1CCCCC1`, for which the growth inhibition in assay [1] is -17.2%; in assay [2] it was -14.3%; in assay [3] it was 5.4%; in assay [4] it was -12.2%; in assay [5], -4.45%; in assay [6], -9.9%.
As for `CN(C)CCC(=O)Cc1ccccc1`, the growth inhibition was -8.8% in assay [1]; -12.3% in assay [2]; -4.55% in assay [3]; -8.15% in assay [4]; -26.1% in assay [5]; 0.95% in assay [6].
As for `CC(C)(C)OC(=O)CC(O)c1ccccc1` (stereo unspecified), the growth inhibition is 3.8% in assay [1]; -2.9% in assay [2]; 3.65% in assay [3]; -2.45% in assay [4]; -3.7% in assay [5]; 20.8% in assay [6].
As for `COc1ccccc1NC(=O)c1nc2ccc([N+](=O)[O-])cc2nc1C`, the growth inhibition in assay [1] was 21.4%; in assay [2] it was 19.1%; in assay [3] it was 1.65%; in assay [4] it was 15.4%; in assay [5], 33.9%; in assay [6] it was 20.4%.
For the molecule `COc1cnc2cc(C(=O)O)c3ccccc3c2c1`, the growth inhibition in assay [1] is 40.5%; in assay [2], 9.7%; in assay [3], 13.2%; in assay [4] it was 23.1%; in assay [5], -1.15%; in assay [6], 29.1%.
Turning to `O/N=C1/CCCc2nonc21`, the growth inhibition was -18.6% in assay [1]; -3.15% in assay [2]; -0.3% in assay [3]; 4.35% in assay [4]; -8.2% in assay [5]; -6.5% in assay [6].
Take `C=CCCCC(C#N)c1ccc2c(c1)OCO2` (stereo unspecified): the growth inhibition in assay [1] is -3.25%; in assay [2], -14.2%; in assay [3] it was -4.85%; in assay [4], -82%; in assay [5], -40.6%; in assay [6], -15.2%.
For the molecule `CCC/C=N/NS(=O)(=O)c1ccc(C)cc1`, the growth inhibition was 32.1% in assay [1]; 15.7% in assay [2]; 30.8% in assay [3]; 11.8% in assay [4]; -29.9% in assay [5]; 12.6% in assay [6].
Consider `Nc1ncnc2nc(I)[nH]c12`, for which the growth inhibition in assay [1] is -1.45%; in assay [2], 1.25%; in assay [3], -4.55%; in assay [4], -6.75%; in assay [5], 26.7%; in assay [6], 7.3%.
As to `O=C(O)c1c(O)ccc(O)c1C(=O)O`, the growth inhibition is -38.5% in assay [1]; -30.8% in assay [2]; -29.7% in assay [3]; -21.1% in assay [4]; -8.8% in assay [5]; -11.2% in assay [6].
With `CCCCCCCSCC1OC(n2cnc3c(N)ncnc32)C(O)C1O` (stereo unspecified), the growth inhibition in assay [1] was 3.35%; in assay [2] it was 11.1%; in assay [3], 11.4%; in assay [4], 5.5%; in assay [5] it was 3.1%; in assay [6] it was 9.3%.
Consider `Cc1ccccc1/C=C/C(=O)c1ccccc1`, for which the growth inhibition in assay [1] was 45.2%; in assay [2] it was 24.6%; in assay [3], 40.8%; in assay [4], 1.8%; in assay [5], 11.4%; in assay [6], 20%.
Consider `Cc1ccc(NC(N)=O)cc1`, for which the growth inhibition in assay [1] is -33.5%; in assay [2], -43.9%; in assay [3], -24.1%; in assay [4], 10.7%; in assay [5], -1.05%; in assay [6], -5.9%.
Turning to `CC1(C)OC(=O)CC1CCN` (stereo unspecified), the growth inhibition was -0.75% in assay [1]; -13.5% in assay [2]; -7.05% in assay [3]; -30.9% in assay [4]; 14.9% in assay [5]; 13.2% in assay [6].
Turning to `O=C(Cc1ccccc1)c1ccc(OCC(O)CN2CCN(c3ccccc3)CC2)cc1` (stereo unspecified), the growth inhibition was 97.7% (active) in assay [1]; 98.1% (active) in assay [2]; 99.3% (active) in assay [3]; 93.4% (active) in assay [4]; 84.1% (active) in assay [5]; 96.3% (active) in assay [6].
As to `N#CCC(=O)N/N=C1/C(=O)N(c2cc(Cl)ccc2Cl)C(=O)C(=O)C1c1nc2ccccc2s1` (stereo unspecified), the growth inhibition was 42.8% in assay [1]; 27.8% in assay [2]; 38.1% in assay [3]; 19.9% in assay [4]; -0.5% in assay [5]; 51% in assay [6].
